PAFAH1B2 inh – PAFAH1B2 enzyme inhibitors, primary screen, biochemical, fluorescence polarization, human; AID 492953, 2010; Platelet-activating factor acetylhydrolase IB subunit alpha2 (Homo sapiens), P68402; inhibition, % at 3.39 µM; recombinant PAFAH1B2, FP-rhodamine activity probe; actives 1.2% (n = 340,000);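 active = inhibition above the mean of all tested compounds plus 3 SD, cut at about 24% in these data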
Target sequence (P68402 whole entry, looked up): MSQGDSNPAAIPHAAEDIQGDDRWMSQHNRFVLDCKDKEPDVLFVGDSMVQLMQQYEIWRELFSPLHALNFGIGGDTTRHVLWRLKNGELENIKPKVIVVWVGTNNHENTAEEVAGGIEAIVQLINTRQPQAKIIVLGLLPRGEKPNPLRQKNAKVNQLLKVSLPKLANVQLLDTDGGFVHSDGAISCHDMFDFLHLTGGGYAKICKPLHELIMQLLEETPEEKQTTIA
TCR CD3 inh – inhibitors of human TCR-CD3 interaction, primary screen, biochemical, fluorescence, TAMRA-labeled TCR probe. actives 0.37% (n = 360,000). AID 651800, 2012. inhibition, % at 9.4 µM; in the data active = inhibition above about 19%;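 note: recombinant mutant TCR 2C K166C tagged with TAMRA read by polarization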
pPAFAH FP inh – pPAFAH enzyme inhibitors, primary screen, biochemical, fluorescence polarization, human; inhibition, % at 3.39 µM; actives 1.5% (n = 330,000); recombinant pPAFAH, FP-rhodamine probe fluorescence polarization; Platelet-activating factor acetylhydrolase (Homo sapiens), Q13093;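 active = inhibition above the mean inhibition across the screen plus 3 SD, cut at about 25% in these data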;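 note: inhibitors block binding of the rhodamine activity-based probe so polarization drops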
PAFAH2 inh – PAFAH2 enzyme inhibitors, primary screen, biochemical, fluorescence polarization, human. recombinant PAFAH2, FP-rhodamine activity probe. actives 0.99% (n = 340,000). Platelet-activating factor acetylhydrolase 2, cytoplasmic (Homo sapiens), Q99487. inhibition, % at 3.39 µM;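 active = inhibition above the mean over all tested compounds plus 3 SD, cut at about 30% in these data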;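 note: inhibitors block probe labeling of enzyme so polarization drops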
PAFAH1B3 inh – PAFAH1B3 enzyme inhibitors, primary screen, biochemical, fluorescence polarization, human | recombinant PAFAH1B3, FP-rhodamine probe | AID 492972, 2010 | actives 0.28% (n = 340,000) | inhibition, % at 3.39 µM;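 active = inhibition above the screen-wide average of all tested compounds plus 3 SD, cut at about 25% in these data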
Target sequence (Q15102 whole entry, looked up): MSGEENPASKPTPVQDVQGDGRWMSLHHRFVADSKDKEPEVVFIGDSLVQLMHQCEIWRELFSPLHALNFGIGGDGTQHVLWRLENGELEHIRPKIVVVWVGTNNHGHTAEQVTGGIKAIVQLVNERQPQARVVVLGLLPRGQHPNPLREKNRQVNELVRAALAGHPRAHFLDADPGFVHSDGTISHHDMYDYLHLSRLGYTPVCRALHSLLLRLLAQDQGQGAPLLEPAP
Of the large screens only hits and unclear results are named; the others gave an inactive call. Shown are actives, neighbours in structure and some others; about 2.7% of the full set was active somewhere.

CCCCNC(=O)C[C@H]1C[C@@]2(C(=O)OC)C(=C[C@H](COCc3ccccc3)O[C@@H]2C)N(CCC2=CCCCC2)C1=O	none (no result: PAFAH1B2 inh, pPAFAH FP inh, PAFAH2 inh, PAFAH1B3 inh)
Cc1ccccc1Cn1c(NC2CCCC2)nc2c1c(=O)[nH]c(=O)n2C	pPAFAH FP inh 33
CN(C)/C=C(\C=O)c1onc(-c2ccccc2Cl)c1C#N	PAFAH2 inh 33
Cc1nn(-c2ccccc2)c(C)c1/C=N/n1c(-c2ccccc2Br)n[nH]c1=S	none
COc1ccc(C(=O)NC(=S)N2CCN(c3ccccc3OC)CC2)cc1OC	none
CC(Oc1ccccc1)C(=O)N=C1SC2CS(=O)(=O)CC2N1c1ccc(F)cc1 (stereo not given)	none
O=C(CN1C(=O)NC(Cc2c[nH]c3ccccc23)C1=O)Nc1ccc(Br)cc1F (stereo not given)	none
C[C@H](O)[C@@H]1C(=O)N2CCc3c([nH]c4cccc(-c5ccccc5)c34)[C@@H]2C[C@@H]1N(C)C(=O)C1CCCCC1	none (no result: PAFAH1B2 inh, pPAFAH FP inh, PAFAH2 inh, PAFAH1B3 inh)
O=C(CN1C(=O)c2ccccc2C1=O)NCC(=O)Nc1ccccc1	none (no result: pPAFAH FP inh)
O=C(Nc1ccc(F)cc1F)C1CCN(S(=O)(=O)c2cccnc2)CC1	none
O=C(CCc1ccccc1)NNC(=O)Cc1ccc(Cl)cc1	PAFAH1B2 inh 25
O=C(NCCc1ccc(Cl)cc1)c1ccc2ccccc2n1	PAFAH1B2 inh 25
C[C@H]1CN([C@@H](C)CO)C(=O)c2cc(NS(=O)(=O)c3ccc(F)cc3)ccc2O[C@H]1CN(C)S(=O)(=O)c1cn(C)cn1	pPAFAH FP inh 28
O=C(c1ccc2nc(-c3ccco3)c(-c3ccco3)nc2c1)N1CCN(c2ccccc2)CC1	none
O=C(NNC(=O)c1cc2ccccc2cc1O)c1cccs1	none
O=C(COC(=O)c1ccco1)NCc1ccc2c(c1)OCO2	none
Cc1cccc(-n2c(-c3ccoc3C)n[nH]c2=S)c1	none
O=C(OCC(=O)N1CCOCC1)c1ccc2c(c1)OCCO2	none
C=CCNc1nc(C(=O)OCC(=O)NCc2cccc(Cl)c2)cs1	pPAFAH FP inh 25
O=C(COC(=O)c1ccc2c(c1)OCCO2)NCc1ccc(Cl)cc1	none (no result: PAFAH1B2 inh, pPAFAH FP inh, PAFAH2 inh, PAFAH1B3 inh)
CC(=O)CSc1ncnc2sc3c(c12)CCC3	none
Cc1cc(NC(=O)C2(c3ccccc3)CCCC2)no1	PAFAH1B2 inh 25
O=C(NCCCO)Nc1ccc2nc(-c3ccco3)c(-c3ccco3)nc2c1	pPAFAH FP inh 62 (no result: PAFAH1B2 inh, TCR CD3 inh, PAFAH2 inh, PAFAH1B3 inh)
Cc1ccc2c(c1)c1c3n2CC(=C2C(=O)OC(C)(C)OC2=O)NC3CCC1 (stereo not given)	pPAFAH FP inh 29
O=C(/C=C/c1ccco1)N(c1ccccn1)c1ccccn1	pPAFAH FP inh 33
COc1cc(OC)c(N(C)S(=O)(=O)c2cccc(C(=O)OCC(=O)NCc3ccco3)c2)cc1Cl	pPAFAH FP inh 33.0, PAFAH2 inh 32.3
CCCn1c(=O)c2c(nc3n2CCS3)n(C)c1=O	none
COc1cccc(/C=N/NC(=O)C(=O)Nc2ccccc2OC(F)(F)C(F)F)c1O	PAFAH2 inh 35, PAFAH1B3 inh 27
Cc1cc(C)nc(SCC(=O)N/N=C/c2cccn2-c2ccc(O)cc2)n1	PAFAH1B2 inh 28.4
CC(=O)c1cccc(NC(=O)CSc2ncc(C(=O)Nc3ccccc3)c(=O)n2C)c1	pPAFAH FP inh 30.9
CCCCc1cc(=O)oc2c(CN3CCCC3)c(O)ccc12	none
O=C1NC(=O)/C(=C/c2ccccc2Oc2ccc(Cl)cc2)S1	PAFAH1B2 inh 28.4
CC1CCc2c(sc3[nH]c(=S)n(C)c(=O)c23)C1 (stereo not given)	none
Fc1cccc2sc(Nc3nnc(-c4ccccc4)o3)nc12	pPAFAH FP inh 24.9, PAFAH2 inh 33.4
Cc1ccccc1C1=C/C(=C(\SS/C(C(=O)c2ccc(OCC(=O)O)c(Cl)c2Cl)=C2\C=C(c3ccccc3C)SS2)C(=O)c2ccc(OCC(=O)O)c(Cl)c2Cl)SS1	PAFAH1B2 inh 25.5, PAFAH2 inh 33.6 (no result: pPAFAH FP inh)
CC[C@]12c3[nH]c4cc(CCC(=O)N(C)C)ccc4c3CCN1C(=O)[C@@H](CC(=O)NC/C=C(\C)CCC=C(C)C)C[C@@H]2C(=O)N1CCN(C(=O)c2ccco2)CC1	pPAFAH FP inh 34.0 (no result: TCR CD3 inh)
Cc1cc(C)c(NS(=O)(=O)c2c(C(=O)N3CCOCC3)c(C)n(C)c2C)c(C)c1	pPAFAH FP inh 29

Bioassay records from PubChem.
